According to PubChem BioAssay AID1159580 (chemical genetic matrix, 2015):
About 2,000 (36%) of roughly 5,500 compounds were called active. Inconclusive results (about 18%) are left out. Cut-off read from the data, not from the text of the source: active = normalized growth mostly below about 0.91 (no sharp cut-off); inconclusive = no clear call, values can overlap the other calls; inactive = mostly above about 0.92. Some of the results follow.

Assay: chemical genetic growth profiling, strain panel (AID 1159580);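 note: tested at 20 µM; growth read once vehicle control cultures reached saturation at 30 °C; 1 = growth at the plate median or of vehicle wells; lower values mean less growth of the strain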
Details: growth OD

Measured: normalized growth

CCN(CCO)CCCC(C)Nc1ccnc2cc(Cl)ccc12 (configuration not stated)
inactive: S. cerevisiae deletion strains, locus YJR075W, strain HOC1, hits give low values 1.01 | S. cerevisiae deletion strains, locus YKL009W, strain mrt4, hits give low values 1.03 | S. cerevisiae deletion strains, locus YKL068W, hits give low values 0.998 | S. cerevisiae deletion strains, locus YKL085W, strain MDH1 (second series), hits give low values 1 | S. cerevisiae deletion strains, locus YKL085W, strain MDH1, hits give low values 1 | S. cerevisiae deletion strains, locus YKL160W, strain elf1, hits give low values 0.995 | S. cerevisiae deletion strains, locus YKL190W, strain CNB1, hits give low values 1.02 | S. cerevisiae deletion strains, locus YKR001C, strain vps1, hits give low values 1.03 | S. cerevisiae deletion strains, locus YKR026C, strain gcn3, hits give low values 1 | S. cerevisiae deletion strains, locus YKR091W, strain srl3, hits give low values 1 | S. cerevisiae deletion strains, locus YLL001W, strain dnm1, hits give low values 0.988 | S. cerevisiae deletion strains, locus YLL026W, hits give low values 1.01 | S. cerevisiae deletion strains, locus YLL041C, strain sdh2, hits give low values 1.01 | S. cerevisiae deletion strains, locus YLR027C, strain aat2, hits give low values 1 | S. cerevisiae deletion strains, locus YLR039C, strain RIC1, hits give low values 1.04 | S. cerevisiae deletion strains, locus YLR058C, strain SHM2, hits give low values 1.01 | S. cerevisiae deletion strains, locus YLR102C, strain apc9, hits give low values 1.01 | S. cerevisiae deletion strains, locus YLR113W, strain HOG1, hits give low values 1.03 | S. cerevisiae deletion strains, locus YLR221C, strain rsa3, hits give low values 0.996 | S. cerevisiae deletion strains, locus YLR258W, strain gsy2, hits give low values 0.999 | S. cerevisiae deletion strains, locus YLR262C, strain YPT6 (second series), hits give low values 0.989 | S. cerevisiae deletion strains, locus YLR262C, strain YPT6, hits give low values 1.06 | S. cerevisiae deletion strains, locus YLR268W, strain sec22, hits give low values 1.02 | S. cerevisiae deletion strains, locus YLR320W, strain mms22, hits give low values 0.997 | S. cerevisiae deletion strains, locus YLR330W, strain CHS5, hits give low values 1.01 | S. cerevisiae deletion strains, locus YLR342W, strain FKS1 (second series), hits give low values 1.02 | S. cerevisiae deletion strains, locus YLR342W, strain FKS1, hits give low values 0.997 | S. cerevisiae deletion strains, locus YLR357W, strain rsc2, hits give low values 1.02 | S. cerevisiae deletion strains, locus YLR370C, strain arc18, hits give low values 1 | S. cerevisiae deletion strains, locus YLR371W, strain rom2, hits give low values 1 | S. cerevisiae deletion strains, locus YLR384C, strain iki3, hits give low values 1 | S. cerevisiae deletion strains, locus YLR418C, strain cdc73, hits give low values 1.04 | S. cerevisiae deletion strains, locus YML016C, strain PPZ1, hits give low values 1 | S. cerevisiae deletion strains, locus YML032C, strain rad52, hits give low values 1.05 | S. cerevisiae deletion strains, locus YML120C, strain ndi1, hits give low values 0.999 | S. cerevisiae deletion strains, locus YML124C, strain tub3, hits give low values 1.01 | S. cerevisiae deletion strains, locus YMR058W, strain fet3, hits give low values 1 | S. cerevisiae deletion strains, locus YMR078C, strain ctf18, hits give low values 1.03 | S. cerevisiae deletion strains, locus YMR125W, strain sto1, hits give low values 1 | S. cerevisiae deletion strains, locus YMR129W, hits give low values 1 | S. cerevisiae deletion strains, locus YMR205C, strain PFK2, hits give low values 0.986 | S. cerevisiae deletion strains, locus YMR223W, strain ubp8, hits give low values 1.02 | S. cerevisiae deletion strains, locus YMR231W, strain pep5, hits give low values 0.987 | S. cerevisiae deletion strains, locus YMR263W, strain SAP30, hits give low values 1.01 | S. cerevisiae deletion strains, locus YMR307W, strain GAS1, hits give low values 1.11 | S. cerevisiae deletion strains, locus YNL067W, strain RPL9B, hits give low values 1.01 | S. cerevisiae deletion strains, locus YNL071W, strain lat1, hits give low values 1 | S. cerevisiae deletion strains, locus YNL128W, strain TEP1, hits give low values 1.02 | S. cerevisiae deletion strains, locus YNL153C, strain GIM3, hits give low values 1 | S. cerevisiae deletion strains, locus YNL183C, strain NPR1, hits give low values 0.952 | S. cerevisiae deletion strains, locus YNL209W, strain ssb2, hits give low values 1 | S. cerevisiae deletion strains, locus YNL233W, strain BNI4, hits give low values 1.01 | S. cerevisiae deletion strains, locus YNL248C, strain rpa49, hits give low values 1 | S. cerevisiae deletion strains, locus YNL250W, strain rad50, hits give low values 1.03 | S. cerevisiae deletion strains, locus YNL271C, strain bni1, hits give low values 1.01 | S. cerevisiae deletion strains, locus YNL298W, strain CLA4, hits give low values 1.02 | S. cerevisiae deletion strains, locus YNL307C, strain MCK1, hits give low values 1.01 | S. cerevisiae deletion strains, locus YNL322C, strain KRE1 (second series), hits give low values 1 | S. cerevisiae deletion strains, locus YNL322C, strain KRE1, hits give low values 1.01 | S. cerevisiae deletion strains, locus YNR049C, strain mso1, hits give low values 0.999 | S. cerevisiae deletion strains, locus YNR052C, strain pop2, hits give low values 1.02 | S. cerevisiae deletion strains, locus YOL006C, strain TOP1, hits give low values 1.01 | S. cerevisiae deletion strains, locus YOL012C, strain htz1 0.994 | S. cerevisiae deletion strains, locus YOL147C, strain pex11, hits give low values 1.02 | S. cerevisiae deletion strains, locus YOR001W, strain rrp6, hits give low values 1 | S. cerevisiae deletion strains, locus YOR061W, strain CKA2, hits give low values 1.01 | S. cerevisiae deletion strains, locus YOR069W, strain VPS5, hits give low values 1.01 | S. cerevisiae deletion strains, locus YOR070C, strain gyp1, hits give low values 0.995 | S. cerevisiae deletion strains, locus YOR080W, strain dia2, hits give low values 0.997 | S. cerevisiae deletion strains, locus YOR083W, strain WHI5, hits give low values 0.996 | S. cerevisiae deletion strains, locus YOR106W, strain vam3, hits give low values 1.01 | S. cerevisiae deletion strains, locus YOR136W, strain idh2, hits give low values 1.03 | S. cerevisiae deletion strains, locus YOR144C, strain elg1, hits give low values 1.02 | S. cerevisiae deletion strains, locus YOR184W, strain ser1, hits give low values 1.03 | S. cerevisiae deletion strains, locus YOR231W, strain MKK1, hits give low values 1.02 | S. cerevisiae deletion strains, locus YOR265W, strain rbl2, hits give low values 1.04 | S. cerevisiae deletion strains, locus YOR270C, strain vph1, hits give low values 1.03 | S. cerevisiae deletion strains, locus YOR290C, strain snf2, hits give low values 1.03 | S. cerevisiae deletion strains, locus YOR316C, strain cot1, hits give low values 1.01 | S. cerevisiae deletion strains, locus YPL051W, strain arl3, hits give low values 0.995 | S. cerevisiae deletion strains, locus YPL055C, strain LGE1, hits give low values 1.04 | S. cerevisiae deletion strains, locus YPL078C, strain atp4, hits give low values 1.01 | S. cerevisiae deletion strains, locus YPL106C, strain sse1, hits give low values 0.991 | S. cerevisiae deletion strains, locus YPL240C, strain hsp82, hits give low values 1 | S. cerevisiae deletion strains, locus YPL241C, strain CIN2, hits give low values 1.01 | S. cerevisiae deletion strains, locus YPL256C, strain CLN2, hits give low values 0.966 | S. cerevisiae deletion strains, locus YPR119W, strain clb2, hits give low values 1.01 | S. cerevisiae deletion strains, locus YPR141C, strain kar3, hits give low values 1.02 | S. cerevisiae deletion strains, locus YPR163C, strain tif3, hits give low values 1.01 | S. cerevisiae deletion strains, locus YPR167C, strain met16, hits give low values 1.01 | S. cerevisiae deletion strains, strain wtn01, hits give low values 1.01 | S. cerevisiae strains, strain wild type, hits give low values 1.02
